The inhibition is the relative decrease from the control value, in per cent.

Drawing on PubChem BioAssay AID743269 (The Scripps Research Institute Molecular Screening Center, 2014), this text covers inhibition for 24 molecules.

The campaign covered roughly 370,000 compounds. About 2,400 (0.65%) were called active. This excerpt belongs to a sample that is enriched for actives. Unmarked numbers belong to inactive results.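 How the source made its calls: active means inhibition above the screen-wide mean plus 3 SD (cut at about 13% in these data); inactive means the rest.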

The test system of this experiment is HIV-1 integrase (with human LEDGF/p75). As to the kind of experiment: blockers of LEDGF/p75-dependent integrase strand transfer – biochemical, TR-FRET, high throughput, primary screen (AID 743269).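 Further: signal is the Cy5 over europium emission ratio at 671 and 618 nm; 0% = plate median of compound wells.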 The following applies: TR-FRET IN-LEDGF/p75 DNA integration, Eu/Cy5; at 3.7 µM; active compounds read high. Background: Time-resolved FRET reads energy transfer from a long-lived donor to a nearby acceptor.
As for `Cc1ccccc1NCC(=O)N/N=C\c1ccc([N+](=O)[O-])s1`, the inhibition is 19.6% (active). Next, `O=C(NC1CCC1)c1ccc(C#Cc2cccc(F)c2)c[n+]1[O-]`: -0.89%; `Cc1ccc2c(c1)N(CC(=O)N1CCCc3ccccc31)C(=O)C(C)O2` (centres undefined): 4.28%; `COC(=O)[C@@]12CCCCC3=C1N(CCC3)C(=O)[C@H]2CC(=O)NCc1cccc2ccccc12`: 0.3%. For the molecule `O=C(CN(C(=O)c1nsc(Cl)c1Cl)c1cccc(F)c1)NC1CCCC1`, the inhibition is -3.15%.

As to `COc1ccc(-n2c(COc3ccccc3)nnc2SCC(=O)Nc2ccc3c(c2)OCO3)cc1`, the inhibition is -0.67%. With `O=C(c1cccc(C(F)(F)F)c1)N1CC[C@H]2[C@H](CCCN2Cc2cc(F)cc(F)c2)C1`, the inhibition was 86.5% (active). Next, `CC(CN1CCOCC1)OC(=O)c1ccc(C(C)(C)C)cc1` (centres undefined): 2.54%; `CCCNC(=O)Nc1ccc2c(c1)C(=O)N(C)[C@H]1CC[C@H](CC(=O)NCC3CCCCC3)O[C@@H]1CO2`: -2.65%. With `O=C(Cn1c(=O)n(Cc2ccco2)c(=O)c2ccccc21)NCC1CCCO1` (centres undefined), the inhibition was 2.8%. With `CN(C(N)=NC(=O)/C=C/c1ccccc1)C(C#Cc1ccccc1)Cc1ccccc1` (centres undefined), the inhibition is 2.02%. For the molecule `CN(CC(=O)Nc1ccc(S(=O)(=O)N2CCCC2)cc1)Cc1ccc(Cl)c(Cl)c1`, the inhibition is 30.4% (active). Turning to `Cc1ccc(S(=O)(=O)N/N=C(\c2ccccc2)C2CC2)cc1`, the inhibition was 0.27%. `CC(CCN1CCC(C(O)(c2ccccc2)c2ccccc2)CC1)Oc1ccc([N+](=O)[O-])cc1Cl` (centres undefined): the inhibition is 5.97%. Regarding `CCc1cc2c(NC3CCCC3)ncnc2s1`, the inhibition is -1.83%. As for `O=c1ccc2c(-c3ccccc3S(=O)(=O)O)c3ccc(O)c(O)c3oc-2c1O`, the inhibition is 84% (active). Next, `Cc1cc(C)cc(C(=O)NC(=S)Nc2ccc3[nH]c(=O)[nH]c3c2)c1`: 3.15%; `O=S1(=O)c2ccc(Br)cc2OC[C@@H](Cc2ccccc2)N1Cc1cn(Cc2ccco2)nn1`: 5.73%; `COc1cc(CCC(=O)OCC(=O)Nc2cccc(S(N)(=O)=O)c2)cc(OC)c1OC`: -0.51%. `O=C(Nc1ccc(F)cc1)c1cccnc1N1CCOCC1`: the inhibition was 1.85%.

Consider `Cc1oc2c(c1C(=O)N1CCOCC1)C(=O)c1ccccc1C2=O`, for which the inhibition is 18.3% (active). As to `CCCCNC(=O)C[C@H]1C(=O)N(Cc2ccc(OC)cc2)C2=CCCC[C@@]21C(=O)OCC`, the inhibition was -5.02%.

In the case of `CCCC[C@H]1C2CC(OC(=O)NCc3ccccc3)C(C2)[C@H]2CCCCN21` (some centres undefined), the inhibition is -3.96%.

`COc1ccc(CN2CCN(Cc3cn(C)nc3-c3ccccc3)CC2CCO)c(C)c1C` (centres undefined): the inhibition was 3.11%.
